In PubChem BioAssay (Tox21):
“And” between values parts separate entries of the source, which are not always exact repeats. Identical values can stand only once. Inconclusive results are not listed. Entries that show only a call come without a potency. Some compounds were tested as several samples or in several runs, with calls that do not always agree. The source made the active and inactive calls. Unless noted, the call rests on the fitted dose curve; in most records, active means well fitted curve in the direction sought with a large enough effect in the repeat runs; inconclusive means weak or mixed curves; inactive means no such curve, though single readings can be large; an effect the other way counts as inactive or inconclusive.

Columns and labels:
[1] = qHTS assay to identify aromatase inhibitors - cell viability counter screen (AID 743084);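 further: cells stimulated with testosterone during compound exposure; nearly all actives have a fitted effect of over 55% in size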; further: potency means the concentration at half of the fitted maximal effect
[2] = molecular target: Aryl hydrocarbon receptor (Homo sapiens) (UniProt P35869); test: qHTS assay to identify small molecule that activate the aryl hydrocarbon receptor (AhR) signaling pathway (AID 743085); further: nearly all actives have a fitted effect of over 15% in size; further: potency means the concentration at half of the fitted maximal effect;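 on activation: HG2L7.5c1 human HepG2 liver cells with stably integrated DRE-driven firefly reporter; series mostly up to about 70 µM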
In short: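 Stably transfected human liver carcinoma cells (HG2L7.5c1; 20 DRE-firefly luciferase) were incubated 5 h, dosed, and kept 24 h at 37C. Agonism was scored from increased luciferase luminescence.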

[3] = qHTS assay to identify small molecule that activate the aryl hydrocarbon receptor (AhR) signaling pathway - cell viability counter screen (AID 743086); further: nearly all actives have a fitted effect of over 45% in size; further: potency means the concentration at half of the fitted maximal effect;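 on viability change, negative = cytotoxic: HepG2 liver cells carrying the AhR DRE luciferase reporter; series mostly up to about 70 µM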
In short: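 HepG2-AhR-luc (HG2L7.5c1) cells, 4000/well, treated 24 h at 37 C with compound; viability measured as CellTiter-Fluor fluorescence after 30 min in the same wells as the luciferase read.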

[4] = molecular target: Peroxisome proliferator-activated receptor gamma (Homo sapiens) (UniProt P37231); test: qHTS assay to identify small molecule agonists of the peroxisome proliferator-activated receptor gamma (PPARg) signaling pathway (AID 743094; active means well fitted activation curve with a large enough effect in the signal ratio in the repeat runs, not every such curve was filed as active; the % refers to the signal ratio; further: potency means the concentration at half of the fitted maximal effect)
In short: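 HEK293H PPARg-bla cells, 5 h settle at 37C/5% CO2; compound (DMSO) 17 h, 37C; B/G FRET substrate 1 h RT; fluorescence intensity read-out. qHTS format.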

[5] = qHTS assay for small molecule agonists of the antioxidant response element (ARE) signaling pathway - cell viability counter screen (AID 743203; calls by dose curve; further: nearly all actives have a fitted effect of over 55% in size; further: potency means the concentration at half of the fitted maximal effect)
In short: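 Luminescence read-out (CellTiter-Glo, 30 min at room temperature) measured cell viability in the same wells as the ARE beta-lactamase reporter. HepG2 ARE-bla cells were treated with compounds for 16 hrs at 37C/5% CO2.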

[6] = qHTS assay for small molecule activators of the heat shock response signaling pathway (AID 743210; active means well fitted activation curve with a large enough effect in the signal ratio in the repeat runs, with a control signal flat, not every such curve was filed as active; the % refers to the signal ratio;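 further: HeLa cells with beta-lactamase reporter driven by heat shock elements; series mostly up to about 63 µM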)
In short: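 Beta-lactamase reporter read-out: FRET substrate fluorescence after 2.5 h at RT, following 5 h compound treatment at 37 C of HeLa cells carrying HSE-driven bla reporter; quantitative HTS format.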

[7] = qHTS assay to identify small molecule antagonists of the peroxisome proliferator-activated receptor gamma (PPARg) signaling pathway - cell viability counter screen (AID 743194); details: Potency: co-treated with 50 nM rosiglitazone unless noted; further: nearly all actives have a fitted effect of over 55% in size; further: potency means the concentration at half of the fitted maximal effect
In short: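 Cytotoxicity counter screen in PPARg-bla HEK293H cells, same wells as reporter assay. Compounds plus 50 nM rosiglitazone (final) for 17 h at 37 C, then viability read by CellTiter-Glo luminescence.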

[8] = qHTS assay for small molecule agonists of the antioxidant response element (ARE) signaling pathway (AID 743202; active means well fitted activation curve with a large enough effect in the signal ratio in the repeat runs, not every such curve was filed as active; the % refers to the signal ratio; further: potency means the concentration at half of the fitted maximal effect)
In short: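 HepG2 ARE-bla reporter line, 2,000 cells/well; 5 h preincubation 37 C/5% CO2; compound (DMSO) 16 h 37 C; B/G FRET substrate 2 h RT; fluorescence intensity.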

[9] = qHTS assay for small molecule activators of the heat shock response signaling pathway - cell viability counter screen (AID 743209); further: nearly all actives have a fitted effect of over 50% in size; further: potency means the concentration at half of the fitted maximal effect
In short: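 HSE-bla HeLa; 1500 cells/well; overnight 37 C, 5% CO2; compound 5 h 37 C; LiveBLAzer B/G substrate 2.5 h RT; CellTiter-Glo 30 min RT; luminescence.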

[10] = molecular target: Peroxisome proliferator-activated receptor gamma (Homo sapiens) (UniProt P37231); test: qHTS assay to identify small molecule antagonists of the peroxisome proliferator-activated receptor gamma (PPARg) signaling pathway (AID 743191; calls by dose curve; further: nearly all actives have a fitted effect of over 30% in size; further: potency means the concentration at half of the fitted maximal effect)
In short: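 GeneBLAzer PPARg UAS-bla HEK293H cells, 5 h post-plating, exposed to compounds 17 h at 37C. LiveBLAzer B/G FRET substrate added for 1 h at room temperature; beta-lactamase reporter read by fluorescence intensity.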

Sequence of Aryl hydrocarbon receptor (Homo sapiens) (P35869 whole entry, looked up): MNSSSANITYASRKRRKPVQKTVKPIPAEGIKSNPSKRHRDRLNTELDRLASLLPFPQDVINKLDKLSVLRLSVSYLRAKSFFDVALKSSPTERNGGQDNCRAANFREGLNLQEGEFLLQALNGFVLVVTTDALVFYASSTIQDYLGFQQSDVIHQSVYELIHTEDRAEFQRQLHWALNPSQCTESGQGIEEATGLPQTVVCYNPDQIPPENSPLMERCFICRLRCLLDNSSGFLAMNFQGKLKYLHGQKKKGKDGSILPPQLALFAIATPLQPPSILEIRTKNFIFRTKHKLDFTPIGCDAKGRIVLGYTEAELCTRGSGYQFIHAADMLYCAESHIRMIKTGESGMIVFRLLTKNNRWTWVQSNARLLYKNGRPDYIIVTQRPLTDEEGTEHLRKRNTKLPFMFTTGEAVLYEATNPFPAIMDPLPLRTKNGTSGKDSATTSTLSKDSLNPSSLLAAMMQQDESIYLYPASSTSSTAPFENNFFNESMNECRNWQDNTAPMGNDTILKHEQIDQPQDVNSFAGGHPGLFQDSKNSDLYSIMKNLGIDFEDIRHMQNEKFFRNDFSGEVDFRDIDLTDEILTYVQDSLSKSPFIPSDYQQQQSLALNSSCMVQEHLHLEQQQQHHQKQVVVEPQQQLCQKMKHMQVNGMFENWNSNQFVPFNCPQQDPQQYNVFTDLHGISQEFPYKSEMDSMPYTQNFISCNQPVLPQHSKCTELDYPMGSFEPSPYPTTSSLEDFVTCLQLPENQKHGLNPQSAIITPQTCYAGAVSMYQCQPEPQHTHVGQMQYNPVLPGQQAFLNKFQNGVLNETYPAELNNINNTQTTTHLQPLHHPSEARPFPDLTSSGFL
Sequence of Peroxisome proliferator-activated receptor gamma (Homo sapiens) (P37231 whole entry, looked up): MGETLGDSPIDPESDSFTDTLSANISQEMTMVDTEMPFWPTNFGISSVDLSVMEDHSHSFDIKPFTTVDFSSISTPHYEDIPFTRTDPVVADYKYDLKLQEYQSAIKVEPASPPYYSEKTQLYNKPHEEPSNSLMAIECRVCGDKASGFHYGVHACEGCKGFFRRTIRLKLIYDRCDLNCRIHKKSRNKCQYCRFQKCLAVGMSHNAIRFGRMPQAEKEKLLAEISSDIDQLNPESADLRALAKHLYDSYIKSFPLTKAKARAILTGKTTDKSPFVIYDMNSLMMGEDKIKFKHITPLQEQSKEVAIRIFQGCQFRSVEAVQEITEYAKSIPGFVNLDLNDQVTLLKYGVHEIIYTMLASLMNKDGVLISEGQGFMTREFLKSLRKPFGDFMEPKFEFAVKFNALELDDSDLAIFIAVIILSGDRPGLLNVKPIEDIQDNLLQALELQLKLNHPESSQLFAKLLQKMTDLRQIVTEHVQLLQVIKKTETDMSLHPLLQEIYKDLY

SMILES	Potency [1]	Potency [2]	Potency [3]	Potency [4]	Potency [5]	Potency [6]	activity change, negative = cytotoxicity [1]	activation [2]	viability change, negative = cytotoxic [3]	activation [4]	Potency [7]	Potency [8]	Potency [9]	Potency [10]
CC(C)(C)c1ccc(OP(=O)(Oc2ccccc2)Oc2ccccc2)cc1	inactive	inactive	inactive	inactive	inactive	inactive								
CCCCC/C=C\C/C=C\C/C=C\C/C=C\CCCC(=O)NCC(=O)O					inactive		-2.83% [at 8.47 µM] (inactive)	-2.57% [at 8.47 µM] (inactive)	8.28% [at 8.47 µM] (inactive)	-0.604% [at 7.08 µM] (inactive)	inactive			
Oc1cccc(Cl)c1Cl	inactive	inactive	inactive	inactive	inactive	inactive					inactive	inactive	inactive	
CCOP(=S)(OCC)Oc1cc(C)nc(N(CC)CC)n1	inactive	2.73 µM (active)	inactive	inactive	inactive	inactive					inactive		inactive	
CCN(CC)CCc1c[nH]c2ccccc12	inactive	inactive	inactive	inactive	inactive						inactive		inactive	
ClC1=C(Cl)[C@]2(Cl)[C@H]3[C@H]([C@@H]4C=C[C@H]3C4)[C@@]1(Cl)C2(Cl)Cl	inactive	inactive	inactive	inactive	inactive and 54.5 µM (active)	inactive					49 µM (active)	inactive	inactive and 24.5 µM (active)	
c1csc(-c2ccc(-c3cccs3)s2)c1	inactive	24.3 µM (active)	inactive	21.9 µM (active)	inactive							2.73 µM (active)	inactive	
ClC1(Cl)C2(Cl)C3(Cl)C4(Cl)C(Cl)(Cl)C5(Cl)C3(Cl)C1(Cl)C5(Cl)C24Cl (centres undefined)	inactive	inactive	inactive	inactive	inactive	inactive							inactive	
CC(C)C(Br)C(=O)NC(N)=O (centres undefined)	inactive	inactive	inactive	inactive	inactive	inactive					inactive		inactive	
CCOC(=O)CCN(SN(C)C(=O)Oc1cccc2c1OC(C)(C)C2)C(C)C	inactive	inactive	inactive	inactive	inactive						inactive	inactive	inactive	
CCCCc1ccccc1	inactive	inactive	inactive	inactive	inactive								inactive	
C[C@H]1[C@H](c2ccc(Cl)cc2)SC(=O)N1C(=O)NC1CCCCC1	inactive	inactive	inactive	inactive	inactive						inactive		inactive	
N#Cc1ccc(N(CC(N)=O)CC(F)(F)F)cc1C(F)(F)F	inactive	inactive	inactive	0.692 µM (active)	inactive	inactive					inactive	inactive	inactive	
CCCCC(CC)COC(=O)OOC(C)(C)C (centres undefined)	inactive	inactive	inactive	inactive	inactive						inactive	inactive	49 µM (active)	
CC(C)c1c(CN(C)C(C)Cc2ccccc2)n(C)n(-c2ccccc2)c1=O (centres undefined)	inactive	inactive	inactive	inactive	inactive	inactive							inactive	
CCOC(=O)Cc1ccccc1	inactive	inactive	inactive	inactive	inactive	inactive					inactive	inactive	inactive	
Oc1cc(Cl)cc(Cl)c1	inactive	inactive	inactive	inactive	inactive	inactive								inactive
Clc1ccc(C(c2ccc(Cl)cc2)C(Cl)Cl)cc1	inactive	inactive	inactive	inactive	54.5 µM (active)								49 µM (active)	
CC(C)N(C(=O)CCl)c1ccccc1	24.3 µM (active)	inactive	38.6 µM (active) and 68.6 µM (active)	inactive	6.86 µM (active) and 3.86 µM (active)								12.3 µM (active) and 5.49 µM (active)	3.89 µM (active) and 3.47 µM (active)
BrCC(Br)(Br)Br	inactive	inactive	inactive	inactive									inactive	inactive
CCCCC(CC)COC(=O)c1ccccc1C(=O)OCC(CC)CCCC (centres undefined)	inactive	inactive	inactive	inactive	inactive									
Cc1nn(-c2cc(NS(C)(=O)=O)c(Cl)cc2Cl)c(=O)n1C(F)F	inactive	inactive	inactive	inactive	inactive	inactive					inactive		inactive	
O=S1OCC2C(CO1)C1(Cl)C(Cl)=C(Cl)C2(Cl)C1(Cl)Cl (centres undefined)	48.6 µM (active)	inactive	inactive	inactive	54.4 µM (active)						55 µM (active) and 24.5 µM (active)		24.5 µM (active)	
O=[N+]([O-])c1ccc(CCl)cc1	inactive	inactive	inactive	inactive	inactive	inactive					inactive		inactive	
CC(=O)C(Cl)C(=O)N(C)C (centres undefined)	inactive	inactive	inactive	inactive	inactive	inactive							inactive	
CC1CN1 (centres undefined)	inactive	inactive	inactive	inactive	inactive	inactive					inactive	inactive	inactive	
COc1ccc2[nH]cc(CCN(C(C)C)C(C)C)c2c1	inactive	22.2 µM (active)	inactive	inactive	inactive	inactive					inactive		inactive	
